# Measurements from PubChem BioAssay.
# “And” between values parts separate entries of the source, which are not always exact repeats. Identical values can stand only once. Results filed as inconclusive are left out. For some assays here: Measured potencies and affinities stand elsewhere. The source made the active and inactive calls. Unless noted, the rule behind the calls is not given here.
# Experiments:
# [1] = liver-stage malaria parasite growth inhibition, primary screen, cell-based, HepG2, luciferase luminescence, HepG2 viability (AID 624349; in the data active = parasite load remaining mostly below about 12%, no sharp cut-off; inactive = mostly above about 10%;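 note: 100% = mean of DMSO negative control wells on the same plate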); conditions: P. berghei liver stage in HepG2, luciferase luminescence, concentration not given here; parasite load remaining: stronger effect = lower value; viability: measured here: HepG2 viability without parasites
# [2] = Cy5 fluorescence interference with SSB-bound oligo, artefact control for HCV NS3 helicase inhibitor project, biochemical, NIH Clinical Collection, E. coli SSB (AID 743268)
# [3] = test system: Hepatitis C virus NS3 helicase; experiment: HCV NS3 helicase inhibitors, primary screen, biochemical, fluorescence polarization, NIH Clinical Collection (AID 743270); conditions: NS3 helicase binding to Cy5-dT15 DNA, stronger effect = higher value, concentration not given here
# [4] = molecular target: Single-stranded DNA-binding protein (Escherichia coli (strain K12)) (UniProt P0AGE0); experiment: E. coli SSB displacement from DNA, counter-screen for HCV NS3 helicase inhibitor project, biochemical, fluorescence polarization, NIH Clinical Collection (AID 743271; in the data active = inhibition above about 28%); conditions: stronger effect = higher value, concentration not given here
# [5] = fluorescence interference in NS3h assay format, artefact control for HCV NS3 helicase inhibitor project, biochemical, NIH Clinical Collection (AID 743272); conditions: fluorescence interference counterscreen, stronger effect = lower value;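 note: HCV NS3 helicase with a Cy5 labelled single stranded DNA probe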
# [6] = molecular target: 6-phosphogluconate dehydrogenase, decarboxylating (Homo sapiens) (UniProt P52209); experiment: 6PGD enzyme inhibitors, primary screen, biochemical, human, recombinant enzyme, NADPH absorbance (AID 1159550;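 active = at least 20% inhibition of 6-phosphogluconate dehydrogenase activity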); conditions: recombinant 6PGD, NADPH absorbance 341 nm; at 10 µM; stronger effect = higher value
# Chain of 6-phosphogluconate dehydrogenase, decarboxylating (Homo sapiens) (P52209 whole entry, looked up): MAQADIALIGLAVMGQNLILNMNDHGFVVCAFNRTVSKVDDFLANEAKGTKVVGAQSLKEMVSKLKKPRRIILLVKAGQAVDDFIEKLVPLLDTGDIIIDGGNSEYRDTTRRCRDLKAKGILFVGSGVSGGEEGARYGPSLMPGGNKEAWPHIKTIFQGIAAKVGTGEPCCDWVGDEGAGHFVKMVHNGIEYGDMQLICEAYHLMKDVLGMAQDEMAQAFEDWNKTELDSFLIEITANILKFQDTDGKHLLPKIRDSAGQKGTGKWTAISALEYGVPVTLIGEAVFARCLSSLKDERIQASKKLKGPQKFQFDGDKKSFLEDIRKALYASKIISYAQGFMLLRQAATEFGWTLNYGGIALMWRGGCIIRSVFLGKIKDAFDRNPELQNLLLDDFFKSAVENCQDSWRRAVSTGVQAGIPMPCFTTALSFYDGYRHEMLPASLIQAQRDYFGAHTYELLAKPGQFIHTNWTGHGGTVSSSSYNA
# [7] = growth inhibition of DIPG glioma cells, dose response, cell-based, SU-DIPG-XIII, MIPE4.0, CellTiter-Glo, qHTS (AID 1347061; cut-off not given, nearly all actives have AC50 up to about 37 µM;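 note: cells exposed to compound for 48 hours before readout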); conditions: SU-DIPG-XIII viability, CellTiter-Glo ATP luminescence
# [8] = growth inhibition of DIPG glioma cells, dose response, cell-based, JHH-DIPG-1, MIPE4.0, CellTiter-Glo, qHTS (AID 1347062; cut-off not given, nearly all actives have AC50 up to about 27 µM); conditions: JHH-DIPG-1 viability, CellTiter-Glo ATP luminescence
# [9] = growth inhibition of DIPG glioma cells, dose response, cell-based, SU-DIPG-IV, MIPE4.0, CellTiter-Glo, qHTS (AID 1347063; cut-off not given, nearly all actives have AC50 up to about 30 µM;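 note: compound exposure lasted 48 hours before the viability readout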); conditions: SU-DIPG-IV viability, CellTiter-Glo ATP luminescence
# [10] = SU-DIPG-VI glioma cell viability, MIPE4.0 library, CellTiter-Glo luminescence, qHTS (AID 1347066; cut-off not given, nearly all actives have AC50 up to about 30 µM;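 note: cells exposed to compound for 48 hours before readout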); conditions: CellTiter-Glo ATP luminescence
# [11] = molecular target: NAD(+) hydrolase SARM1 (Homo sapiens) (UniProt Q6SZW1); experiment: SARM1 TIR NADase inhibitors, cell lysate, NAD-Glo luminescence (AID 1508614;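 active = compound whose remaining NAD level is above about 45 nM, limit read from the data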;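 note: higher remaining NAD means stronger inhibition of SARM1 NADase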); conditions: SAM-TIR HEK293T lysate NADase, at 1 µM, stronger effect = higher value
# Chain of NAD(+) hydrolase SARM1 (Homo sapiens) (Q6SZW1 whole entry, looked up, the tested form may be a part): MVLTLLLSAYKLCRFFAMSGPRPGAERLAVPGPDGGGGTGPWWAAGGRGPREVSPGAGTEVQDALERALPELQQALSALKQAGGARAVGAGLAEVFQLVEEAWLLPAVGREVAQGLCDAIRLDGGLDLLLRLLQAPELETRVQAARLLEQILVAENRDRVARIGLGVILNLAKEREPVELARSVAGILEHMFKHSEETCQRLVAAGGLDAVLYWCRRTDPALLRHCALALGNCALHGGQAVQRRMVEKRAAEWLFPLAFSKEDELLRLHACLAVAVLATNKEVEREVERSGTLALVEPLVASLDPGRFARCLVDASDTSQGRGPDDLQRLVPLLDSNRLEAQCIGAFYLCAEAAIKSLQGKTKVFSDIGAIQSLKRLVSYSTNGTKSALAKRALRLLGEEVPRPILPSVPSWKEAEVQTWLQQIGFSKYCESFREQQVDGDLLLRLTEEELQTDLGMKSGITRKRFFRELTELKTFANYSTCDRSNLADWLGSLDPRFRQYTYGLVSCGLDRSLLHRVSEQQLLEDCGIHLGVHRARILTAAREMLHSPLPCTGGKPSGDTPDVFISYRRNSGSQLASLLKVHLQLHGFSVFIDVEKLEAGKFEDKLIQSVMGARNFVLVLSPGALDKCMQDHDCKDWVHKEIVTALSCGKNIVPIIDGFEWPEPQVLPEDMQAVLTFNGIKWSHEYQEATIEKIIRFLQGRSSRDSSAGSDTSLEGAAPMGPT
# [12] = molecular target: Mitogen-activated protein kinase 7 (Homo sapiens) (UniProt Q13164); experiment: ERK5 transactivation activators in reporter cells, primary screen, cell-based, HTS (AID 1508626;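 active = luciferase signal above three times the same-plate solvent-only control wells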;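 note: luciferase driven by Gal4-ERK5 fusion binding five Gal4 sites before minimal TATA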); conditions: HeLa Gal4-ERK5 transactivation, 18 h, at 5 µM, stronger effect = higher value
# Chain of Mitogen-activated protein kinase 7 (Homo sapiens) (Q13164 whole entry, looked up, the tested form may be a part): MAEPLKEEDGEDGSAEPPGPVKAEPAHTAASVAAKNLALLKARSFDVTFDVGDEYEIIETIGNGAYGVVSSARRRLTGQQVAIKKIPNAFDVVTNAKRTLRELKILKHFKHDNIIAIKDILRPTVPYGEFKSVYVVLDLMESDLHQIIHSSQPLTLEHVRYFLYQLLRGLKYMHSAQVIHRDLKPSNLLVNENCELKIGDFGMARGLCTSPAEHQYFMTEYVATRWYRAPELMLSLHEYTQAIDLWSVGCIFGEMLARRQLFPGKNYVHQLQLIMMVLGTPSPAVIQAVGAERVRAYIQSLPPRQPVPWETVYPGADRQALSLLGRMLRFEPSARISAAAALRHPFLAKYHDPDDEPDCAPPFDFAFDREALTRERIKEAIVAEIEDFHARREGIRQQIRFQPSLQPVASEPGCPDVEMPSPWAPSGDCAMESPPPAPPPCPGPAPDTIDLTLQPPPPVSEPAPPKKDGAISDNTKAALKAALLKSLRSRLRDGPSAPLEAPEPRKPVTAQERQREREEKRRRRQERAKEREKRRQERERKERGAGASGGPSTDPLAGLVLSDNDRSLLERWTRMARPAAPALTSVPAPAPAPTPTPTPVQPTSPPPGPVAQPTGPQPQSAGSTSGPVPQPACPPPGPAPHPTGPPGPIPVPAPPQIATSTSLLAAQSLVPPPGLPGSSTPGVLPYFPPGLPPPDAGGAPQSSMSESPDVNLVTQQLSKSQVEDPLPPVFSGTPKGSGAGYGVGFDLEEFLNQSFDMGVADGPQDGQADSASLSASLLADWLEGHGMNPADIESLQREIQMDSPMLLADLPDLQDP
# [13] = growth inhibition of DIPG glioma cells, dose response, cell-based, SU-DIPG-XVII, MIPE5.0, CellTiter-Glo, qHTS (AID 1347060; cut-off not given, nearly all actives have AC50 up to about 26 µM;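 for AC50: cells exposed to compound for 48 hours before viability readout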); conditions: SU-DIPG-XVII viability, CellTiter-Glo ATP luminescence
# [14] = growth inhibition of DIPG glioma cells, dose response, cell-based, SU-DIPG-XIII, MIPE5.0, CellTiter-Glo, qHTS (AID 1347064; cut-off not given, nearly all actives have AC50 up to about 23 µM;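 for AC50: cells exposed to compound for 48 hours before the viability read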); conditions: SU-DIPG-XIII viability, CellTiter-Glo ATP luminescence
# [15] = viability loss in pontine glioma line – cell-based, SU-DIPG-XXV, MIPE5.0, CellTiter-Glo, qHTS, dose response (AID 1347065; cut-off not given, nearly all actives have AC50 up to about 26 µM;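 note: cells exposed to compound for 48 hours before ATP readout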); conditions: CellTiter-Glo ATP luminescence
# [16] = JHH-DIPG-1 glioma cell viability, MIPE5.0 library, CellTiter-Glo luminescence, qHTS (AID 1347067; cut-off not given, nearly all actives have AC50 up to about 26 µM;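 note: cells exposed to compound for 48 hours before readout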); conditions: JHH-DIPG-1 glioma viability, CellTiter-Glo ATP luminescence
# [17] = SU-DIPG-XXV glioma cell viability, MIPE5.0 library, qHTS (AID 1347068; cut-off not given, nearly all actives have IC50 up to about 30 µM;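 for IC50: cells exposed to compound for 48 hours before viability readout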)
# [18] = polyglutamine-triggered caspase-3 activation inhibitors, cell-based (AID 1583); conditions: polyglutamine-induced caspase-3 activation, cell assay; stronger effect = higher value;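 tested at 10 µM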
# [19] = suppressors of polyQ aggregation in yeast, 75Q-TubU reporter (AID 1593); conditions: Yeast 75Q polyglutamine aggregation reporter
# [20] = rescue of polyQ-huntingtin neuronal dysfunction in worms, whole organism, C. elegans mechanosensory neurons, N-terminal huntingtin (AID 1599); conditions: touch response, stronger effect = higher value
# [21] = inhibitors of mitochondrial cytochrome c release, biochemical, purified mitochondria (AID 1603); conditions: stronger effect = lower value;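 note: mouse liver mitochondria challenged with calcium chloride; signal normalized to the plate average as 100%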
# [22] = inhibitors of polyQ protein aggregation (AID 1604); conditions: polyglutamine-induced protein aggregation inhibition assay; stronger effect = higher value; tested at 2.5 µM
# [23] = enhancers of glutamate uptake in motor neurons, MN-1 cell line (AID 1612); conditions: MN-1 motor neuron cells, stronger effect = higher value;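 note: tested at 1 µM final; 0% = mean of DMSO vehicle wells on each plate; positive means more glutamate uptake than control and negative means less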
# [24] = suppressors of polyglutamine aggregation in yeast, 75Q-TubH (AID 1616); conditions: S. cerevisiae 75Q-TubH polyglutamine aggregation suppression; stronger effect = higher value
# [25] = test system: Aerobactin synthetase IucA (Klebsiella pneumoniae hvKP1); experiment: Biochemical IucA enzyme inhibition primary screen of the Spectrum library (AID 1346200); conditions: malachite green pyrophosphate, A620, at 8 µM, stronger effect = lower value;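 note: 100% = wells without compound and 0% = wells lacking enzyme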
# [26] = test system: Hepatitis C virus NS3 helicase; experiment: HCV NS3 helicase inhibitors, primary screen, biochemical, fluorescence polarization, LOPAC1280 library (AID 687035; in the data active = inhibition above about 37%); conditions: Purified HCV NS3 helicase, Cy5-dT15 ssDNA binding fluorescence polarization; stronger effect = higher value; concentration not given here
# [27] = Cy5 fluorescence quenching or enhancement artefacts, artefact control for HCV NS3 helicase inhibitor project, biochemical, LOPAC1280 (AID 687037); conditions: Cy5-DNA-NS3h complex fluorescence interference counterscreen
# [28] = sensitizers of A549 cells to miR-34 induction, primary screen, imaging, A549 dox-inducible miR-34, nuclei and caspase counts (AID 1347080;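 active = compounds whose cell count with miR-34 switched on is under 0.7 times the count with it off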); conditions: A549 miR-34 inducible, Hoechst nuclei count, 48 h
# [29] = phospholipid biosynthesis inhibitors in animal cells, primary screen, cell-based, LOPAC library, screen 4 (AID 1347384); conditions: phospholipid biosynthesis inhibition screen, at 10 µM
# [30] = viability rescue of complex I mutant cybrids, primary screen, cell-based, galactose medium, ATP luminescence (AID 1645843;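 active = z-score of at least 1.8 in each of two replicates, scored against plate mean and spread of sample wells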;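 note: positive z means more ATP and so rescue of galactose-driven cybrid death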); conditions: complex I mutant cybrid cells, 72 h, stronger effect = higher value
# [31] = survival rescue of mitochondrial mutant cells in low glucose, primary screen, MELAS cybrids, Rieske KO mouse fibroblasts, CellTiter-Glo (AID 1508586;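 active = mean z-score across replicates of 1.96 or higher in either the MELAS or the Rieske mutant cell line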;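 note: z relative to plate mean and SD of compound and empty wells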)
# [32] = protection against mutant huntingtin cytotoxicity, PC12 cells, LDH release (AID 1610); conditions: PC12 mutant huntingtin toxicity, final LDH at 4 uM, stronger effect = lower value
# [33] = modifiers of HSF1 nuclear foci, imaging, Selleck Cancer Library (AID 1347162; in the data active = plate-normalised HSF1 focus index below about 0.46); conditions: human cells, at 10 µM; SSMD: measured here: HSF1 foci SSMD mean; cell count: measured here: cell number; plate-normalised HSF1 focus index: stronger effect = lower value
# [34] = molecular target: ATP-dependent translocase ABCB1 (Homo sapiens) (UniProt P08183); experiment: MDR1 (ABCB1) efflux transporter inhibition, cell-based (AID 377; in the data active = fluorescence slope change above about 50%); conditions: MDR1-expressing cells, fluorescent substrate accumulation slope; stronger effect = higher value; concentration not given here
# Chain of ATP-dependent translocase ABCB1 (Homo sapiens) (P08183 whole entry, looked up): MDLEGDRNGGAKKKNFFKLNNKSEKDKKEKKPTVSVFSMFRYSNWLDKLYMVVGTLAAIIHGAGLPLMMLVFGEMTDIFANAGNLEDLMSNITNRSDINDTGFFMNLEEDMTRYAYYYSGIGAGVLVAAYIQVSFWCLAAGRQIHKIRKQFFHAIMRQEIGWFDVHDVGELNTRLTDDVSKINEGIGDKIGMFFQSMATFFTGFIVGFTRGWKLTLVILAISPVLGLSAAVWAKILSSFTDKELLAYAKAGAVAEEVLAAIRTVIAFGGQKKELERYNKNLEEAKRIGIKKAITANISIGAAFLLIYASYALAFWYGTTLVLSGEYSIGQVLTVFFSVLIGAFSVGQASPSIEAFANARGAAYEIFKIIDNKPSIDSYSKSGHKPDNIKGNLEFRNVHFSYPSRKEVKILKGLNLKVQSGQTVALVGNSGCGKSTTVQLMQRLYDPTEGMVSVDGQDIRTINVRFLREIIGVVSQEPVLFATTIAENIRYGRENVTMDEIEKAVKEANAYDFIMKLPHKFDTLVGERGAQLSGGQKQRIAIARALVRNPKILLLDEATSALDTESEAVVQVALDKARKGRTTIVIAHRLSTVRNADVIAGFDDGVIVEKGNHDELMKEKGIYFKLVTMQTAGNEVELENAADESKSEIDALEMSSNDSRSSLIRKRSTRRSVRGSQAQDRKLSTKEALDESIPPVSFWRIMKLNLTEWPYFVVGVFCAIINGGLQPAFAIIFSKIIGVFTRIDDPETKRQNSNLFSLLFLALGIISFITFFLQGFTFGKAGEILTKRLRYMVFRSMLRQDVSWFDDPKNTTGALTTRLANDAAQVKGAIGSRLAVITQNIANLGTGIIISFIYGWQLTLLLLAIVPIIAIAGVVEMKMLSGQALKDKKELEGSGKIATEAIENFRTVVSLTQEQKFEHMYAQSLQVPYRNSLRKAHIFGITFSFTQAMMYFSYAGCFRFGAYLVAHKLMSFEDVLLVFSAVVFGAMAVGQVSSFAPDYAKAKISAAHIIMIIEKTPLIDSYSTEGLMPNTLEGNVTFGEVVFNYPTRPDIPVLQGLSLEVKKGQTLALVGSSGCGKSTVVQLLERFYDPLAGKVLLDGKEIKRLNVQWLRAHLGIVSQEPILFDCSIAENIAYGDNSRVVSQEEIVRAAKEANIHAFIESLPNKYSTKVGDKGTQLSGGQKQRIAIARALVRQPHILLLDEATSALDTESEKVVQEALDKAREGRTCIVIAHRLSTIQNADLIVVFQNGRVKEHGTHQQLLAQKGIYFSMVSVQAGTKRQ
# [35] = hESC survival regulators, cell-based (AID 493140); conditions: human embryonic stem cell survival screen; stronger effect = higher value;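 note: cells exposed to compounds for four days before counting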
# [36] = test system: Aerobactin synthetase IucA (Klebsiella pneumoniae, hypervirulent); experiment: IucA enzyme inhibition, biochemical, LOPAC library, absorbance readout (AID 1346212); conditions: IucA enzyme assay, absorbance (OD) readout; stronger effect = lower value;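 tested at 8 µM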;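 note: 100% = no compound wells and 0% = no enzyme wells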
# [37] = measured here: relative caspase fold change +Dox/-Dox
# [38] = measured here: total cells with miR-34 induction, stronger effect = lower value
# [39] = measured here: total cells without miR-34 induction
# [40] = MELAS cybrid survival, CellTiter-Glo 48 h, stronger effect = higher value
# [41] = Rieske KO mouse fibroblast survival, CellTiter-Glo 72 h
compound,measurement,setting,value
C[C@]12CC[C@H]3[C@@H](CCC4=CC(=O)CC[C@@]43C)[C@@H]1CC[C@@H]2O,parasite load remaining,[1],61.8% (inactive)
same,viability,[1],72.2%
same,fluorescence ratio,[2],0.93 (inactive)
same,inhibition,[3],1.53% (inactive)
same,inhibition,[4],0.39% (inactive)
same,fluorescence ratio,[5],0.96 (inactive)
same,inhibition,[6],16.5% (inactive)
same,outcome,[7],inactive
same,outcome,[8],inactive
same,outcome,[9],inactive
same,outcome,[10],inactive
same,remaining NAD,[11],10 nM (inactive)
same,luciferase signal,[12],68 AU (inactive)
CC(C)[C@]12O[C@H]1[C@@H]1O[C@@]13[C@@]1(C)CCC4=C(COC4=O)[C@@H]1C[C@@H]1O[C@@]13C2=O,inhibition,[6],3.27% (inactive)
same,AC50,[13],295 nM (active)
same,AC50,[14],263 nM (active)
same,AC50,[15],372 nM (active)
same,AC50,[16],132 nM (active)
same,IC50,[17],372 nM (active)
CC[C@@]1(O)C[C@H](O[C@H]2C[C@H](N(C)C)[C@H](O)[C@H](C)O2)c2c(cc3c(c2O)C(=O)c2c(O)cccc2C3=O)[C@H]1C(=O)OC,inhibition,[18],61.1%
same,score,[19],0.65
same,rescue above control,[20],1.11
same,cytochrome c release ratio,[21],3.13
same,inhibition of aggregation,[22],90.8%
same,glutamate uptake change,[23],-25.9%
same,aggregation suppression score,[24],0.115
same,parasite load remaining,[1],0.915% (inactive)
same,viability,[1],15.1%
same,inhibition,[6],-8.44% (inactive)
same,activity remaining,[25],107% (inactive)
same,luciferase signal,[12],5360 AU (active)
CC(C)=CCOc1c2occc2cc2ccc(=O)oc12,parasite load remaining,[1],18.8% (inactive)
same,viability,[1],92.7%
same,inhibition,[26],-2% (inactive)
same,fluorescence ratio (interference),[27],1 (inactive)
same,inhibition,[6],4.77% (inactive)
same,activity remaining,[25],108% (inactive)
same,fold change,[28]; stronger effect = lower value,1.08 (inactive)
same,fold change,[28]; [37],1.1
same,cell count,[28]; [38],8640
same,cell count,[28]; [39],8010
same,outcome,[29],inactive
same,z-score,[30],0.56 (inactive)
COc1cc([C@@H]2c3cc4c(cc3[C@H](OC(C)=O)[C@H]3COC(=O)[C@@H]23)OCO4)cc(OC)c1OC,inhibition,[6],-3.31% (inactive)
same,activity remaining,[25],96.2% (inactive)
same,luciferase signal,[12],64 AU (inactive)
CC(C)C[C@H](CN)CC(=O)O,inhibition,[6],9.49% (inactive)
same,outcome,[13],inactive
same,outcome,[7],inactive
same,outcome,[8],inactive
same,outcome,[9],inactive
same,outcome,[14],inactive
same,outcome,[15],inactive
same,outcome,[10],inactive
same,outcome,[16],inactive
same,outcome,[17],inactive
same,z-score,[31]; [40],-0.0671 (inactive)
same,z-score,[31]; [41],0.159
same,remaining NAD,[11],10 nM (inactive)
OCC(O)Cc1ccc2c(c1)OCO2 (stereo not given),inhibition,[6],11.1% (inactive)
same,activity remaining,[25],123% (inactive)
same,luciferase signal,[12],16 AU (inactive)
CC(=O)Oc1ccc(Cl)c2cccnc12,inhibition,[18],11.4%
same,score,[19],0.08
same,rescue above control,[20],7.46
same,cytochrome c release ratio,[21],1.44
same,inhibition of aggregation,[22],87.2%
same,normalised LDH release,[32],1.08
same,glutamate uptake change,[23],14.2%
same,aggregation suppression score,[24],0.0401
same,parasite load remaining,[1],-5% (inactive)
same,viability,[1],65.2%
same,inhibition,[6],-4.5% (inactive)
same,activity remaining,[25],124% (inactive)
C[C@]12CCC(=O)C(O)=C1CC[C@@H]1[C@@H]2CC[C@]2(C)C(=O)CC[C@@H]12,parasite load remaining,[1],20.3% (inactive)
same,viability,[1],80.5%
same,inhibition,[6],-18.3% (inactive)
same,outcome,[13],inactive
same,outcome,[7],inactive
same,outcome,[8],inactive
same,outcome,[9],inactive
same,outcome,[14],inactive
same,outcome,[15],inactive
same,outcome,[16],inactive
same,outcome,[17],inactive
same,fold change,[28]; stronger effect = lower value,0.801 (inactive)
same,fold change,[28]; [37],1.62
same,cell count,[28]; [38],8120
same,cell count,[28]; [39],10100
same,SSMD,[33],1.39
same,cell count,[33],6710
same,plate-normalised HSF1 focus index,[33],1.07 (inactive)
same,z-score,[31]; [40],1.07 (inactive) and 0.415 (inactive)
same,z-score,[31]; [41],-0.144 and -0.532
same,remaining NAD,[11],10 nM (inactive)
same,luciferase signal,[12],48 AU (inactive)
same,z-score,[30],0.27 (inactive)
CCC(N)C(O)c1ccc(O)c(O)c1 (stereo not given),parasite load remaining,[1],130% (inactive) and 71.4% (inactive)
same,viability,[1],87.2% and 104%
same,inhibition,[6],-10.4% (inactive)
same,activity remaining,[25],121% (inactive)
same,fold change,"[28]; stronger effect = lower value, cell number ratio, induced over uninduced",0.787 (inactive)
same,fold change,[28]; [37],5.47
same,cell count,[28]; [38],7560
same,cell count,[28]; [39],9610
same,remaining NAD,[11],10 nM (inactive)
same,luciferase signal,[12],76 AU (inactive)
Oc1ccc2c3c1O[C@H]1[C@@H](O)CC[C@@]4(O)[C@@H](C2)N(CC2CCC2)CC[C@]314,fluorescence slope change,[34],211% (active)
same,survival,[35],24.5 (inactive)
same,parasite load remaining,[1],32.6% (inactive) and 106% (inactive) and 79.1% (inactive)
same,viability,[1],52.8% and 85.6% and 172%
same,inhibition,[6],-20.2% (inactive)
same,remaining activity,[36],118% (inactive)
same,fold change,[28]; stronger effect = lower value,0.924 (inactive) and 0.934 (inactive)
same,fold change,[28]; [37],1.19 and 1.05
same,cell count,[28]; [38],9080 and 10200
same,cell count,[28]; [39],9820 and 11000
same,z-score,[31]; [40],0.883 (inactive) and 0.331 (inactive)
same,z-score,[31]; [41],0.202 and -0.251
same,remaining NAD,[11],10 nM (inactive)
same,luciferase signal,[12],52 AU (inactive)
same,z-score,[30],0.78 (inactive)
COc1ccc([C@H]2Oc3c(I)c(OC)cc(OC)c3C[C@@H]2O)cc1OC,inhibition,[6],14.5% (inactive)
same,activity remaining,[25],103% (inactive)
same,luciferase signal,[12],44 AU (inactive)
